Measured values as given in PubChem BioAssay (NCI).
Compounds without any hit were thinned out: in the full panel of roughly 83,000, 20% have a hit.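 Negative percent growth values reflect cell death: -40 means 40% of the cells present at the start died, and -100 means all died.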 Activity calls are given as the source filed them. How the source made its calls: active means growth percent below 10; inactive means the rest.

Key:
Assay in all cases: NCI-60 one-dose screen, 48 h (100 = growth as untreated, 0 = no growth, -100 = all killed)
Conditions in all cases: 10 µM unless noted
[1] = system: EKVX NSCLC
[2] = system: SN12C renal
[3] = system: UO-31 renal
[4] = system: TK-10 renal
[5] = system: ACHN renal
[6] = system: CAKI-1 renal
[7] = system: A498 renal
[8] = system: CCRF-CEM leukemia
[9] = system: MOLT-4 leukemia

Measured: growth

CN1CCC(CNc2ccc3ncc(-c4cccc(OC(F)(F)F)c4)n3n2)CC1
active: [1] 4.31% | [2] -81.2% | [3] -95.1% | [4] -4.7% | [5] -54.7% | [6] -62.8% | [7] -79.8% | [8] -5.49% | [9] -5.02%

Cc1cc(C(O)CN(C)C)cc2c1ccc1cc(C(C)C)ccc12 (stereo unspecified)
inactive: [1] 84.5% | [2] 62.6% | [3] 26.4% | [7] 76.8%
active: [4] -62.1% | [5] -28.6% | [6] 8.02% | [8] 3.14% | [9] -29.5%

O=C(NOCCO)c1cc(CN2OCCCC2=O)c(F)c(F)c1Nc1ccc(I)cc1F
inactive: [1] 46% | [2] 49.5% | [3] 15% | [4] 36.4% | [5] 49.5% | [6] 40.8% | [8] 101% | [9] 76.6%
active: [7] -33%

CCCCCCCCCNCCCCCCCCC
inactive: [1] 81.9% | [2] 59.5% | [3] 36.4% | [4] 70.4% | [5] 81.5% | [6] 42% | [7] 88.9% | [8] 23.7% | [9] 49.7%

CC/C(=C(/c1ccc(Cl)cc1)c1ccc(OCCN2CCCCC2)cc1)c1ccc(Cl)cc1
inactive: [1] 57.4% | [2] 76.5% | [3] 58.8% | [4] 90.8% | [5] 91.2% | [6] 74.4% | [7] 94% | [8] 50.6% | [9] 69.2%

CNC(=O)c1cc(Oc2ccc(NC(=O)Nc3cc(C(C)(C)C)nn3-c3ccc4ncccc4c3)c(F)c2)ccn1
active: [1] -16.9% | [2] -10.3% | [3] -21.4% | [4] -35.5% | [5] -20.6% | [6] -24.9% | [7] -71.3% | [8] 8.17% | [9] -1.34%

O=C1NC(=O)C(c2cnc3ccccn23)=C1c1cn2c3c(cc(F)cc13)CN(C(=O)N1CCCCC1)CC2
inactive: [1] 68.6% | [2] 63.2% | [3] 28.8% | [4] 56.1% | [5] 39.7% | [6] 43.5% | [8] 27.9% | [9] 12.1%
active: [7] -10.5%

CCN(CC)CCOc1ccc(/C(=C(\C)c2ccc(Cl)cc2)c2ccc(Cl)cc2)cc1
inactive: [1] 88.6% | [2] 76.5% | [3] 64.8% | [4] 87.6% | [5] 94.5% | [6] 83.4% | [7] 79.6% | [8] 43.1% | [9] 50.7%

NC1(C(=O)N[C@@H](CCO)c2ccc(Cl)cc2)CCN(c2ncnc3[nH]ccc23)CC1
active: [7] -46.2%
inactive: [1] 61.9% | [2] 55.6% | [3] 17.5% | [4] 13.7% | [5] 53.4% | [6] 34.4% | [8] 41.6% | [9] 11.4%

CC[C@H](CO)Nc1nc(NCc2ccccc2)c2ncn(C(C)C)c2n1
inactive: [1] 72.3% | [2] 73.4% | [3] 55.4% | [4] 92.4% | [5] 46.8% | [6] 48% | [7] 71.3% | [8] 65.9% | [9] 49.6%

O=C1C=CC2(NN=C(c3ccccc3)N2c2ccc(Cl)cc2)c2cccc(O)c21 (stereo unspecified)
inactive: [1] 75.1% | [2] 26.4% | [3] 28.2% | [4] 100% | [5] 61.1% | [6] 84% | [7] 91.3% | [8] 83.1% | [9] 61.8%

CNC(=O)CN1CCC(Oc2cc3c(Nc4cccc(Cl)c4F)ncnc3cc2OC)CC1
inactive: [1] 32.1% | [2] 42.7% | [3] 26.3% | [6] 10.6% | [7] 44.2% | [8] 64.7% | [9] 51.7%
active: [4] 1.03% | [5] 8.22%

Cc1c(Cn2c(C)nc3c(C(=O)O)cc(N4CCOCC4)cc32)cccc1C(F)(F)F
inactive: [1] 101% | [2] 95.7% | [3] 47% | [4] 84.1% | [5] 77.1% | [6] 91.7% | [8] 79.6% | [9] 60.2%
active: [7] -17%

CCOc1ccc(N=C(C)Nc2ccc(OCC)cc2)cc1
inactive: [1] 109% | [2] 102% | [3] 82.3% | [4] 108% | [5] 99.5% | [6] 122% | [7] 100% | [8] 88% | [9] 93.8%

CCN(CC)CCNC(=O)c1c(C)[nH]c(/C=C2\C(=O)Nc3ccc(F)cc32)c1C
active: [3] 7.88% | [5] -12.8% | [8] 7.54%
inactive: [1] 17.8% | [2] 26% | [4] 27.1% | [6] 17.5% | [7] 47.4% | [9] 17%

COc1cc2c(cc1OCCCN1Cc3ccc(OCCCCC(=O)N4CCC(CCN5CCCC5)CC4)cc3C1)N=C(N)C21CCCC1
inactive: [1] 96.9% | [2] 95.3% | [3] 93.7% | [4] 99.3% | [5] 110% | [6] 93.9% | [7] 78.8% | [8] 61.3% | [9] 44.8%

CC[C@@H]1C(=O)N(C)c2cnc(Nc3ccc(C(=O)NC4CCN(C)CC4)cc3OC)nc2N1C1CCCC1
active: [2] 2.27% | [7] -28.3% | [8] -0.208% | [9] -14%
inactive: [1] 31.6% | [3] 13.4% | [4] 14.9% | [5] 21.2% | [6] 23%

Cc1cn(-c2cc(NC(=O)c3ccc(C)c(Nc4nccc(-c5cnccn5)n4)c3)cc(C(F)(F)F)c2)cn1
inactive: [1] 107% | [2] 56.5% | [3] 62.9% | [4] 102% | [5] 83.7% | [6] 97.6% | [7] 106% | [8] 60.5% | [9] 52.6%

CNC(=O)c1nn(C)c2c1C(C)(C)Cc1cnc(Nc3ccc(N4CCN(C)CC4)cc3)nc1-2
active: [1] 5.74% | [3] -8.73% | [4] -12.5% | [5] 9.62% | [6] 7.68% | [7] -61.6% | [9] 2.29%
inactive: [2] 11.3% | [8] 10.4%

Cn1ncc(Cl)c1-c1cc(C(=O)N[C@H](CN)Cc2cccc(F)c2)sc1Cl
inactive: [1] 38.5% | [2] 29.5% | [5] 18.7% | [6] 11%
active: [3] -10.1% | [4] 8.77% | [7] -61.2% | [8] 6.1% | [9] -14.5%

c1cn2cc(-c3ccc4cn[nH]c4c3)nc(Nc3ccc(N4CCOCC4)cc3)c2n1
inactive: [1] 83.9% | [2] 41.3% | [3] 65.1% | [4] 76.1% | [5] 39% | [6] 39.4% | [7] 68.7% | [8] 66.9% | [9] 61.8%

CN(c1ncccc1CNc1nc(Nc2ccc3c(c2)CC(=O)N3)ncc1C(F)(F)F)S(C)(=O)=O
inactive: [6] 12.1%
active: [1] 8.69% | [2] 9.55% | [3] -4.35% | [4] 0.859% | [5] -0.448% | [7] -16.6% | [8] 3.5% | [9] 0.451%

C=CC(=O)Nc1cc2c(Nc3ccc(F)c(Cl)c3)ncnc2cc1C#CC(C)(C)N1CCN(C)CC1
active: [1] -93% | [2] -87.7% | [3] -99.8% | [4] -97.5% | [5] -100% | [6] -99.8% | [7] -96.3% | [8] -11.5% | [9] -23.1%

C=CC(=O)N1CCC[C@H](n2c(=O)n(-c3ccc(Oc4ccccc4)cc3)c3c(N)ncnc32)C1
inactive: [1] 57.4% | [2] 71% | [3] 50.5% | [4] 27.6% | [5] 41.2% | [6] 69.1% | [7] 81.2% | [8] 82.3% | [9] 68.5%

COc1ccc(Br)cc1NC(=O)Nc1cccc2c1ccn2Cc1ccnc(N)c1
active: [3] 9.39% | [7] -2.46% | [9] 8.16%
inactive: [1] 31.3% | [2] 40.9% | [4] 22.1% | [5] 24.1% | [6] 15% | [8] 27.3%

CC(C)(C)c1nc(-c2cccc(NS(=O)(=O)c3c(F)cccc3F)c2F)c(-c2ccnc(N)n2)s1
inactive: [1] 97.7% | [2] 80.1% | [3] 37.1% | [4] 65.2% | [5] 59.3% | [6] 56.4% | [7] 135% | [8] 59% | [9] 39.4%

COc1cc2nc(Nc3cccc(Cl)c3)nc(N)c2cc1OC
inactive: [1] 111% | [2] 79.3% | [3] 75.3% | [4] 91.9% | [5] 95.8% | [6] 146% | [7] 63.5% | [9] 53.7%
active: [8] -81.3%

CO[C@H]1C[C@@H]2CC[C@@H](C)[C@@](O)(O2)C(=O)C(=O)N2CCCC[C@H]2C(=O)O[C@H]([C@H](C)C[C@@H]2CC[C@@H](OP(C)(C)=O)[C@H](OC)C2)CC(=O)[C@H](C)/C=C(\C)[C@@H](O)[C@@H](OC)C(=O)[C@H](C)C[C@H](C)\C=C/C=C/C=C/1C
active: [7] 2.06%
inactive: [1] 49.8% | [2] 53.9% | [3] 27.3% | [4] 46% | [5] 54.4% | [6] 50.1% | [8] 37.2% | [9] 28.8%

Cc1nn(-c2ccccc2)c2c1N=c1s/c(=C\c3cn(-c4ccccc4)nc3-c3ccc(Cl)cc3)c(=O)n1C(C)N2 (stereo unspecified)
inactive: [1] 84.8% | [2] 91.5% | [3] 70.1% | [4] 152% | [5] 83.7% | [6] 83.6% | [7] 123% | [8] 110% | [9] 95.3%

C#Cc1cccc(Nc2ncnc3cc(OCCOC)c(OCCOC)cc23)c1
inactive: [1] 39.6% | [2] 50.5% | [3] 17.3% | [5] 11.3% | [7] 20.2% | [8] 71.2% | [9] 56.1%
active: [4] -6.62% | [6] 6.29%

Cc1[nH]c(/C=C2\C(=O)Nc3ccc(F)cc32)c(C)c1C(=O)NC[C@H](O)CN1CCOCC1
inactive: [1] 44.9% | [2] 27.6% | [4] 50.1% | [5] 23.8% | [7] 30.5% | [8] 33% | [9] 15.7%
active: [3] -1.44% | [6] 4.97%

CN1C/C=C\CCOc2cccc(c2)-c2ccnc(n2)Nc2cccc(c2)C1
active: [1] -14.7% | [2] -41.5% | [3] -79.3% | [4] -53.2% | [5] -37.9% | [6] -87.9% | [7] -77.8% | [8] 3.32% | [9] -20%

COc1ccc(Nc2ncccc2NC(=O)c2cn(Cc3cccc(Oc4ccccc4)c3)nn2)cc1
inactive: [1] 86.6% | [2] 92.3% | [3] 63.7% | [4] 99.6% | [5] 99.5% | [6] 87.3% | [7] 81.5% | [8] 91.4% | [9] 65.3%

Cc1ccc(-n2nc(C(C)(C)C)cc2NC(=O)NCc2cc(F)ccc2Oc2ccc3c(cnn3CCO)c2)cc1
active: [3] -6.07% | [4] 4.78% | [7] -10.8% | [9] 3.32%
inactive: [1] 39.7% | [2] 19.5% | [5] 11.7% | [6] 20.2% | [8] 20%
